CHX counter = affects cycloheximide protein synthesis inhibition readout, counter-screen | cell reporter, cycloheximide protein synthesis inhibition counterscreen | AID 2314 | hit rate 12% among 300,000 | max response, %; in the data active = max response mostly above about 13%, no sharp cut-off; inactive = mostly below about 14%; note: read at 38.3 µM for the half of the compounds with a filed dose; 0% is about no effect
RE007 growth inh = less growth of the S. pombe RE007 Vpr strain; S. pombe RE007 Vpr strain, BacTiter-Glo ATP luminescence, 24 h; hit rate 0.21% among 360,000; Potency, µM (highest dose often 92.2 µM), for inactives: at the top dose activity change, negative = less growth, most hits filed as inhibitors; active = well fitted falling curve with a large enough effect; inconclusive = small, poorly fitted or top-dose-only effect; inactive = no such curve, though single readings can be large or run the other way; note: potency is the fitted concentration of half-maximal effect; % is set by controls: 0 for no effect and ±100 for the full control effect; nearly all actives have a fitted effect of over 50% in size
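Fission yeast strain RE007, carrying one chromosomally integrated HIV-1 vpr copy, was seeded at OD 0.01 in PMG+AL medium with 23 nL pinned compound. After 24 h at 30 °C and 99% humidity, viability was read by BacTiter-Glo luminescence.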
Shiga inhibitor = Shiga toxin inhibition; Vero cells, Shiga toxin protein synthesis inhibition reporter; inhibition, % at 38.7 µM; hit rate 9.2% among 290,000; in the data active = inhibition mostly above about 28%, no sharp cut-off; inactive = mostly below about 43%; note: 0% is about no effect
Tb PYK inh = T. brucei pyruvate kinase inhibition; Potency, µM (top dose mostly 76.8 µM), inactives show at the top dose activity, negative = inhibition, actives largely listed as inhibitors; TbPYK enzyme, Kinase-Glo Plus ATP luminescence, 45 min; hit rate 0.12% among 410,000; note: potency is the fitted concentration of half-maximal effect; % is set by controls: 0 for no effect and ±100 for the full control effect; nearly all actives have a fitted effect of over 50% in size
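Readout: single end-point luminescence (Kinase-Glo Plus, 10 min). Reaction conditions were TbPYK/substrate plus 130 uM ADP, 45 min at RT, pH 7.2 TEA buffer. No-enzyme wells served as controls, and data were normalized before concentration-response fitting.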
Giardia FBPA inh = inhibitors of Giardia lamblia fructose-1,6-bisphosphate aldolase; A8B2U2; purified Giardia FBPA; Potency, µM (titrated, usually from 59.6 µM), for inactives: at the top dose activity, negative = inhibition, most hits filed as inhibitors; hit rate 0.71% among 290,000; AID 2451; note: potency is the fitted concentration of half-maximal effect; % is set by controls: 0 for no effect and ±100 for the full control effect; nearly all actives have a fitted effect of over 55% in size
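Giardia FBPA (40 nM reagent) was preincubated 10 min at RT with compound (up to 57.5 uM final), then substrate plus GAPDH/TPI/NAD/arsenate coupling system with diaphorase/resazurin was added; resorufin fluorescence (525/598 nm) was read after 20 min.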
LmPK inhibitor = blocks Leishmania mexicana pyruvate kinase activity. AID 1721. hit rate 0.37% among 290,000. Potency, µM (series often up to 57.5 µM), for the others: at the highest dose activity change, negative = inhibition, usual class: inhibitors. purified LmPK, Kinase-Glo ATP luminescence, 1 h; note: potency is the fitted concentration of half-maximal effect; % is set by controls: 0 for no effect and ±100 for the full control effect
Target sequence (Q27686 whole entry, looked up): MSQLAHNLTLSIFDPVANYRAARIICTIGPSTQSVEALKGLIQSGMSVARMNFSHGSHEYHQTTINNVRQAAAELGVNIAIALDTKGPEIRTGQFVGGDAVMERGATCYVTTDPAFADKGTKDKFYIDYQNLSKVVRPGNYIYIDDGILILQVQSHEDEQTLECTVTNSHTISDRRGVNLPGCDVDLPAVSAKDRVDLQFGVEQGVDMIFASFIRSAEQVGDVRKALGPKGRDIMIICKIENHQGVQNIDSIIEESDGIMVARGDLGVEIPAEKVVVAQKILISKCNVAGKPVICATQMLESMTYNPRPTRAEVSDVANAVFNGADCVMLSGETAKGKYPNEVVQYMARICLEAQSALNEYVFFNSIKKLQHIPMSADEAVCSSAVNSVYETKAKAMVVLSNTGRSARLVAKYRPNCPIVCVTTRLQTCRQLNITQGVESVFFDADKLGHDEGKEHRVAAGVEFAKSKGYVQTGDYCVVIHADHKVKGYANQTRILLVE
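Screened at intermediate enzyme activity to detect both inhibitors and activators: LmPK at 0.1 nM, with a 0.5 nM enzyme column as activation reference. PEP 0.5 mM, ADP 0.1 mM; ATP detected by luminescence after 1 h.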
* marks the source's active call; other numbers are inactive results; [ ] = dose if it differs, or a comment. Only a selection was taken, and hits are over-represented in it overall. Unless noted, calls come from the whole dose curve; as a rule, active = well fitted curve in the direction sought with a large enough effect; inconclusive = small, poorly fitted or top-dose-only effect, or another doubt; inactive = no such curve, though single readings can be large; an effect the other way counts as inactive or inconclusive.

Results for CCOC(=O)c1ccc(NC(=O)c2c(NC(=O)CCC(=O)O)sc3c2CCCCC3)cc1 ?
CHX counter: 17*; RE007 growth inh: -13%; Shiga inhibitor: 23; Tb PYK inh: 0%; Giardia FBPA inh: inconclusive; LmPK inhibitor: -1%

What do the screens show for `CCC(C)NC(=O)CSc1nc2c(sc3ccccc32)c(=O)n1CCc1ccccc1` (configuration not stated)?
Tb PYK inh: -10%

Results for Cc1ccc(OCC(=O)Nc2cccc(O)c2)cc1C ?
CHX counter: 40*; RE007 growth inh: -18%; Shiga inhibitor: 79*; Tb PYK inh: -19%; Giardia FBPA inh: -7%; LmPK inhibitor: -4%

What do the screens show for `Cc1c(C(=O)NCc2ccccc2)sc2nc3n(c(=O)c12)CCCCC3`?
Tb PYK inh: 2%

What do the screens show for `O=c1c(C=NCCN2CCNCC2)c(-c2ccccc2)[nH]n1-c1ccc([N+](=O)[O-])cc1`?
CHX counter: 10; Shiga inhibitor: 19; Giardia FBPA inh: 5%; LmPK inhibitor: 1%

What do the screens show for `CCCn1c(-c2ccc(F)cc2)nc2c(N3CCN(CCn4ccnc4)CC3)nc(C)nc21`?
Giardia FBPA inh: -1%

What do the screens show for `NC(=S)N/N=C1\CC(n2nnnc2-c2ccccc2Cl)C2COC1O2` (configuration not stated)?
CHX counter: 27; RE007 growth inh: -24%; Shiga inhibitor: 20; Tb PYK inh: -15%; Giardia FBPA inh: -26%; LmPK inhibitor: 7%

What do the screens show for `C=CCN=C1NN=C(c2ccc3c(c2)OCCO3)CS1`?
CHX counter: 21*; RE007 growth inh: 0%; Shiga inhibitor: 41*; Tb PYK inh: -15%; Giardia FBPA inh: -24%; LmPK inhibitor: 10µM*

Results for COC(=O)c1ccc(C(NC(=O)OCc2ccccc2)/C(=C/[C@@H](C)C(=O)NCc2ccc(OC)c(OC)c2)c2cccnc2)cc1 (some centres not stated) ?
Giardia FBPA inh: 3%

How did COc1ccc(CNC(=O)c2ccc(-c3nc(CSc4ccc(C)cc4)c(C)o3)cc2)cc1OC do in these assays?
Tb PYK inh: -2%

How did Cc1ccc(NC(=O)CCNS(=O)(=O)c2ccc3c(c2)CCC(=O)N3)cc1F do in these assays?
CHX counter: -1; RE007 growth inh: 8%; Shiga inhibitor: 7; Tb PYK inh: 5%; Giardia FBPA inh: 2%; LmPK inhibitor: 2%

What do the screens show for `O=C(NC1=NCCS1)c1cc(-c2ccc(-c3ccccc3)cc2)nc2ccccc12`?
CHX counter: 24*; RE007 growth inh: -2%; Shiga inhibitor: 28; Tb PYK inh: 2%; Giardia FBPA inh: 4%; LmPK inhibitor: 1%

Results for CCN(CC)S(=O)(=O)c1ccc(NC(=O)c2ccccn2)cc1 ?
CHX counter: 30*; RE007 growth inh: -1%; Shiga inhibitor: 96*; Tb PYK inh: -3%; Giardia FBPA inh: 1%; LmPK inhibitor: inconclusive

Results for COc1ccc(S(=O)(=O)Cc2ccc(C(=O)N3CCN(c4cc(C)ccc4C)CC3)o2)cc1 ?
CHX counter: 14*; RE007 growth inh: 0%; Shiga inhibitor: -5; Tb PYK inh: -2%; Giardia FBPA inh: -3%; LmPK inhibitor: 9%

What do the screens show for `CCc1noc(-c2ccc(N3CCCCC3C)c([N+](=O)[O-])c2)n1` (configuration not stated)?
Tb PYK inh: -25%

How did COc1cccc(C(=O)NN/C(C)=C/C(=O)C(F)(F)C(F)(F)C(F)(F)F)c1 do in these assays?
CHX counter: 25*; RE007 growth inh: 2%; Shiga inhibitor: 66*; Tb PYK inh: -4%; Giardia FBPA inh: 11%; LmPK inhibitor: 2%

How did Cn1cccc1/C=N/n1c(-c2ccccc2)n[nH]c1=S do in these assays?
CHX counter: -1; RE007 growth inh: 18%; Shiga inhibitor: -2; Tb PYK inh: inconclusive; Giardia FBPA inh: -13%; LmPK inhibitor: 7.9µM*

How did CCc1[nH]nc(C(=O)N2CCCC(Nc3ccc(C(C)C)cc3)C2)c1C (configuration not stated) do in these assays?
CHX counter: -3; RE007 growth inh: 1%; Shiga inhibitor: -14; Tb PYK inh: 3%; LmPK inhibitor: -11%

What do the screens show for `N#Cc1c(-c2ccccc2)ccnc1Oc1ccccc1`?
CHX counter: 24*; RE007 growth inh: 26%; Shiga inhibitor: 59*; Tb PYK inh: -6%; Giardia FBPA inh: 9%; LmPK inhibitor: 0%

What do the screens show for `O=C(Nc1cccc2ccccc12)c1cccc(F)c1`?
CHX counter: 7; RE007 growth inh: -11%; Shiga inhibitor: 28; Tb PYK inh: -7%; Giardia FBPA inh: 2%; LmPK inhibitor: -7%

How did COc1ccc(CNC(=O)c2ccc(-c3ccccc3)cc2)cc1OC do in these assays?
CHX counter: 1; RE007 growth inh: 10%; Shiga inhibitor: 3; Tb PYK inh: -6%; Giardia FBPA inh: -2%; LmPK inhibitor: -2%

What do the screens show for `CCN1CCN(c2ccc(NC(=O)c3ccc4c(c3)OCO4)cc2)CC1`?
CHX counter: 29*; RE007 growth inh: 9%; Shiga inhibitor: 56*; Tb PYK inh: 8%; Giardia FBPA inh: -11%; LmPK inhibitor: -1%

What do the screens show for `COc1ccc(-c2csc(NC(=O)Cc3ccccc3)n2)cc1OC`?
CHX counter: 21; RE007 growth inh: 10%; Shiga inhibitor: 16; Tb PYK inh: 0%; Giardia FBPA inh: -15%; LmPK inhibitor: 3%

Results for O=C(CCSc1ccccc1)N1CCCC1 ?
CHX counter: 46*; RE007 growth inh: 8%; Shiga inhibitor: 79*; Tb PYK inh: 5%; Giardia FBPA inh: 5%; LmPK inhibitor: -10%

How did Clc1ccc(-c2nc(Cc3ccccc3Cl)no2)cc1 do in these assays?
CHX counter: 15; RE007 growth inh: 13%; Shiga inhibitor: 12; Tb PYK inh: -5%; Giardia FBPA inh: 2%; LmPK inhibitor: -3%

What do the screens show for `Cc1cc(C)n(-c2nc(NCCCO)c3c4c(sc3n2)CCCC4)n1`?
CHX counter: 18*; RE007 growth inh: -2%; Shiga inhibitor: 43; Tb PYK inh: -4%; Giardia FBPA inh: -6%; LmPK inhibitor: 15%

Results for Cc1cnc(C(=O)OCC(=O)c2c[nH]c3ccccc23)cn1 ?
RE007 growth inh: 9%; Tb PYK inh: -1%

How did COc1ccccc1N1CCN(c2ccc3ccccc3n2)CC1 do in these assays?
CHX counter: 45*; RE007 growth inh: -10%; Shiga inhibitor: 70*; Tb PYK inh: 0%; LmPK inhibitor: -8%

Screens: PubChem, National Center for Advancing Translational Sciences (NCATS)
